VACV Venus inh – inhibitors of vaccinia virus (Venus reporter); Vaccinia virus Venus reporter expression, fluorescence; Potency, µM (titrated, usually from 36.5 µM), for the others: at the highest dose activity change, negative = inhibition, actives largely listed as inhibitors; hit rate 0.46% among 330,000; AID 720580; calls by dose curve; tested in A549 cells; further: nearly all actives have a fitted effect of over 30% in size
Vaccinia mCherry – inhibitors of vaccinia virus infection (mCherry reporter signal); AID 720579; Potency, µM (highest dose often 36.5 µM), for inactives: at the top dose activity change, negative = inhibition, most hits filed as inhibitors; hit rate 0.63% among 310,000; Vaccinia virus mCherry reporter infection, fluorescence; calls by dose curve; tested in A549 cells; further: nearly all actives have a fitted effect of over 35% in size
Lassa entry inh – inhibitors of Lassa virus binding or cell entry; Lassa virus pseudotype entry inhibition, cell reporter; Potency, µM (titrated, usually from 37.9 µM), inactives show at the top dose activity change, negative = inhibition, most hits filed as inhibitors; hit rate 1.2% among 300,000; calls by dose curve; tested in HEK293 cells; further: nearly all actives have a fitted effect of over 50% in size
HCV inh – HCV inhibition | Huh7.5.1 HCVcc-Cre infection, luciferase reporter, 44 h | AID 651820 | hit rate 3.4% among 340,000 | Potency, µM (top dose mostly 41.8 µM), for inactives: top-dose activity change, negative = inhibition, usual class: inhibitors; active means well fitted inhibition curve with a large enough effect; inconclusive means small, poorly fitted or top-dose-only effect, or another doubt; inactive means no such curve, though single readings can be large or run the other way
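HCVcc-Cre virus at an moi near 0.5 was added right after compound to cells cultured 4 h from seeding (1,000 cells/well). Luciferase activity was determined 44 h later, 15 min after substrate addition at RT.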
MARV entry inh – blocks Marburg virus binding to or entry into cells. hit rate 1.8% among 300,000. Potency, µM (top dose mostly 37.8 µM), without a hit: at the highest dose activity change, negative = inhibition, actives largely listed as inhibitors. AID 540276. Marburg virus pseudotyped entry inhibition, cell reporter; calls by dose curve; tested in HEK293 cells
Starred values were filed as active, the others as inactive; [ ] = remark or other dose. Compounds with a hit are over-represented: about 4.6% of the library has one in this group of screens. On the % scale 0 is the no-effect control and ±100 the full control effect; potency means the concentration at half of the fitted maximal effect.

Screening O=C(Nc1nccs1)c1ccc(-c2cccc([N+](=O)[O-])c2)o1 returned VACV Venus inh -1%, Vaccinia mCherry 3%, Lassa entry inh inconclusive, HCV inh -14% and MARV entry inh inconclusive.
O=C(/C=C/c1ccc2c(c1)OCO2)NCc1ccco1 was read as VACV Venus inh -19%, Vaccinia mCherry inactive, Lassa entry inh 10µM*, HCV inh -5% and MARV entry inh -2%.
`COc1cccc(NC(=O)c2oc3ccccc3c2NC(=O)C(C)(C)C)c1` gave VACV Venus inh -15%, Vaccinia mCherry -22%, Lassa entry inh inconclusive, HCV inh 8.9µM* and MARV entry inh inconclusive.
For CCc1cc(=O)oc2c(C)c(OC(C)C(=O)N3CC[C@@]4(O)CCCC[C@H]4C3)ccc12 (some centres undefined) the results were VACV Venus inh -2%, Vaccinia mCherry -3% and HCV inh 0.89µM*.
`Cc1ccc(CNC(=O)c2sc3ccc(S(=O)(=O)N4CCCCC4)cc3c2N)cc1` gave HCV inh 32µM* and MARV entry inh 0%.
Screening Cc1nn(CC(=O)Nc2cc(F)ccc2F)c(=O)c2cccn12 returned VACV Venus inh -11%, Vaccinia mCherry -11%, Lassa entry inh 6%[46.1 µM] and MARV entry inh inconclusive.
CN(C)c1ccc(/C=C2\CCCCC2=O)cc1 was read as VACV Venus inh 3%, Vaccinia mCherry -7%, HCV inh 14% and MARV entry inh 5%.
CN(C)CCCNC(=O)/C(=C\c1ccc(-c2cccc([N+](=O)[O-])c2)o1)NC(=O)c1ccccc1 was read as VACV Venus inh -3%, Vaccinia mCherry inconclusive, Lassa entry inh -26%, HCV inh inconclusive and MARV entry inh inconclusive.
Screening CCc1ccc(NC(=O)Cn2c(=O)n(CCC(=O)NCCc3ccc(Cl)cc3)c(=O)c3ccccc32)cc1 returned VACV Venus inh -7%, Vaccinia mCherry -6%, Lassa entry inh -16%[46.1 µM] and MARV entry inh 26%[46.1 µM].
CCCCC(=O)N1C(C)CCC1C (centres undefined) was read as VACV Venus inh -13% and Vaccinia mCherry inconclusive.
`OCCCNCc1cc2ccc(F)cc2nc1N1CCN(c2cccc(Cl)c2)CC1` gave VACV Venus inh -16% and Vaccinia mCherry inconclusive.
CSC1=C(C#N)[C@H](C)CC(=O)N1 was read as MARV entry inh -17%.
For COc1ccc(-c2nc(CSCC(=O)N3CCN(c4cccc(C)c4C)CC3)c(C)o2)cc1OC the results were VACV Venus inh 11µM*, Vaccinia mCherry 11µM* and Lassa entry inh inconclusive.
For COc1ccc(C(=O)COC(=O)c2ccc(NC(=O)c3ccccc3)cc2)cc1 the results were Lassa entry inh -4%, HCV inh 10µM* and MARV entry inh -4%.
`CCn1cc(C(=O)NCCc2ccc(OC)c(OC)c2)c(=O)c2cc(S(=O)(=O)N(C)C3CCCCC3)ccc21` gave VACV Venus inh inconclusive, Vaccinia mCherry inconclusive, Lassa entry inh inconclusive and MARV entry inh 11µM*.
For CCC1CCCCN1C(=O)CSc1nnc(-c2ccc(OC)c(OC)c2)o1 (centres undefined) the results were VACV Venus inh -9%, Vaccinia mCherry -15%, Lassa entry inh -11%[46.1 µM] and MARV entry inh 22%[46.1 µM].
`CN(C)N=Nc1ccc(/C=C2\C=Cc3ccccc32)cc1` gave VACV Venus inh -15% and Vaccinia mCherry -16%.
Cc1cccc(C(=O)NC2(C(F)(F)F)N=C(c3ccccc3)N(Cc3ccccc3)C2=O)c1 (centres undefined) was read as VACV Venus inh -10%, Vaccinia mCherry -4%, Lassa entry inh 15%[46.1 µM] and MARV entry inh -28%[46.1 µM].
For CC(/C=C1\SC(=S)N(CCC(=O)Nc2ccc(O)cc2)C1=O)=C\c1ccccc1 the results were VACV Venus inh -9%, Vaccinia mCherry -3%, Lassa entry inh inconclusive, HCV inh 7.9µM* and MARV entry inh inconclusive.
Screening CCOC(=O)N/N=C1/C[C@@H](O)[C@@H](O)[C@@H]2[C@@H]3C(=O)N(Cc4ccccc4)C(=O)[C@H]3CC[C@H]12 returned MARV entry inh 25%[14.2 µM].
COc1ccc(/C(N)=N/OC(=O)c2cccc([N+](=O)[O-])c2)cc1OC was read as VACV Venus inh 29%, Vaccinia mCherry -3%, Lassa entry inh 7%, HCV inh 5% and MARV entry inh inconclusive.
C/C(=N/NC(=O)c1cc(C2CC2)[nH]n1)c1cccs1 was read as VACV Venus inh -17%, Vaccinia mCherry -4%, Lassa entry inh 2.6µM*, HCV inh -11% and MARV entry inh 10µM*.
`COc1ccc(OC)c(NC(=O)C(C)Oc2ccc(Br)cc2)c1` (centres undefined) gave VACV Venus inh 2%, Vaccinia mCherry -13%, Lassa entry inh 5%, HCV inh 11µM* and MARV entry inh 1%[46.1 µM].
COc1ccc(Nc2c3c(nc4nncn24)CCC3)cc1Cl was read as VACV Venus inh inconclusive, Vaccinia mCherry inactive, Lassa entry inh inconclusive and MARV entry inh -28%[46.1 µM].
For COc1ccc(CCN(C)Cc2ccc(OCc3ccccc3)c(OC)c2)cc1OC the results were VACV Venus inh -18%, Vaccinia mCherry inactive, Lassa entry inh -10%, HCV inh -12% and MARV entry inh inconclusive.
`Cc1nc2c(C)c(C)c(C)c(C)c2nc1C` gave VACV Venus inh -1%, Vaccinia mCherry inactive, Lassa entry inh 2%, HCV inh 7% and MARV entry inh 0%[14.2 µM].
Screening COc1cc2c(cc1OC)C(c1cc3cc(OC)c(OC)cc3[nH]c1=O)N(C(=O)C1CC1)CC2 (centres undefined) returned Lassa entry inh 26µM*, HCV inh 7% and MARV entry inh 13µM*.
For O=C(Nc1cccc(S(=O)(=O)N2CCCCC2)c1)C1CC(=O)N(c2ccc3c(c2)OCCO3)C1 (centres undefined) the results were HCV inh 13µM*.
CN(C)CCn1c2c(c(SCC(=O)N3CCc4ccccc43)nc1=O)CCCC2 was read as VACV Venus inh -11%, Vaccinia mCherry -21%, Lassa entry inh 1%, HCV inh 13µM* and MARV entry inh -29%.
Screening CCc1nc(N2CCN(C(=O)c3ccco3)CC2)c(C#N)c2c1COC(C)(C)C2 returned VACV Venus inh -27%, Vaccinia mCherry inconclusive, Lassa entry inh inconclusive, HCV inh 22µM* and MARV entry inh -6%[46.1 µM].
For Cc1cccc(OCC(=O)Nc2ccc(O)c(-c3nc4ccccc4o3)c2)c1 the results were VACV Venus inh -13% and Vaccinia mCherry 0%.
Nc1nc(CN2CCCCCC2)nc(Nc2ccc(F)cc2)n1 was read as VACV Venus inh 0%, Vaccinia mCherry -8%, Lassa entry inh 8%, HCV inh -27% and MARV entry inh 4%[46.1 µM].

Source: PubChem BioAssay
